In the library only some 2.3% were active in any assay of this set; here they are far more common.
A549 viability – Nrf2 qHTS screen for inhibitors: counterscreen for cytotoxicity; 390,000 tested, 0.16% active; AID 504648, 2011; Potency, µM (series often up to 46 µM), for inactives: at the top dose activity change, negative = cytotoxicity, usual class: inhibitors; A549 ARE-Fluc cells, CellTiter-Fluor viability, 18-24 h; further: potency means the concentration at half of the fitted maximal effect; on the % scale 0 is the no-effect control and ±100 the full control effect
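A549 ARE_Fluc cells in 5% FBS OPTI-MEM were exposed to compounds in concentration-response for 18-24 h at 37 deg C. Viability was read by CellTiter-Fluor fluorescence (Ex 405/Em 525) after 30 min, before the luciferase read.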
IDH1 R132H inh – qHTS for Inhibitors of mutant isocitrate dehydrogenase 1 (IDH1): qHTS; Potency, µM (series often up to 76.6 µM), for the others: top-dose activity change, negative = inhibition, usual class: inhibitors; IDH1-R132H enzyme, NADPH consumption, diaphorase/resazurin fluorescence; AID 602179, 2012; Isocitrate dehydrogenase [NADP] cytoplasmic (Homo sapiens), O75874; 390,000 tested, 0.093% active; further: potency means the concentration at half of the fitted maximal effect; on the % scale 0 is the no-effect control and ±100 the full control effect; nearly all actives have a fitted effect of over 65% in size
Target sequence (O75874 whole entry R132H, stated change not applied): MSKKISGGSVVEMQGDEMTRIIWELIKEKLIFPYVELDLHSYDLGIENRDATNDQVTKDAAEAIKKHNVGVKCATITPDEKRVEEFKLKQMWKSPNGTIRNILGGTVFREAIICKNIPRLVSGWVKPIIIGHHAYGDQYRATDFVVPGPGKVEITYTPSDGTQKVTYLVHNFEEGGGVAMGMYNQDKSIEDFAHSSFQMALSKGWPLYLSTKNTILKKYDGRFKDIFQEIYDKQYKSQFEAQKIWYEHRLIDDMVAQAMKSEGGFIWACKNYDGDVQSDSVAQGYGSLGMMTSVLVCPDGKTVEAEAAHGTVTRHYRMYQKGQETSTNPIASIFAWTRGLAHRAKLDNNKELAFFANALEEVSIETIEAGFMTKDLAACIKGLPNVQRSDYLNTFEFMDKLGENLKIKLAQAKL
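IDH1-R132H (0.5 ug/mL) preincubated 30 min with compound, then NADPH (0.016 mM) and alpha-KG (2 mM) added; 80 min at RT, pH 7.5. Remaining NADPH coupled via diaphorase/resazurin to fluorescence (540/590 nm); concentration-response curves normalized to no-enzyme control.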
Nrf2 ARE act – qHTS of Nrf2 Activators; AID 624171, 2012; Potency, µM (titrated, usually from 46.1 µM), inactives show at the top dose activation, hits mostly activators; AREc32 ARE-luciferase reporter (MCF7-derived line), luminescence, 24 h; 410,000 tested, 0.31% active; further: potency means the concentration at half of the fitted maximal effect; % of control where 0% means no effect; nearly all actives have a fitted effect of over 65% in size
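Cells of the AREc32 ARE-luciferase line are plated in OPTI-MEM containing 5% FBS and left overnight at 37 deg C. Compounds are pinned in, incubation continues 24 hr, and firefly luciferase signal is then measured.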
Anesthetic bind – qHTS Assay for Identification of Novel General Anesthetics; 350,000 tested, 0.074% active; apoferritin/1-aminoanthracene competitive binding, fluorescence; Ferritin light chain (Equus caballus), P02791; Potency, µM (doses to about 77.5 µM), without a hit: at the top dose activity change, negative = displacement, usual class: inhibitors; further: potency means the concentration at half of the fitted maximal effect; on the % scale 0 is the no-effect control and ±100 the full control effect; nearly all actives have a fitted effect of over 20% in size
Target sequence (P02791 2-175 limits assumed): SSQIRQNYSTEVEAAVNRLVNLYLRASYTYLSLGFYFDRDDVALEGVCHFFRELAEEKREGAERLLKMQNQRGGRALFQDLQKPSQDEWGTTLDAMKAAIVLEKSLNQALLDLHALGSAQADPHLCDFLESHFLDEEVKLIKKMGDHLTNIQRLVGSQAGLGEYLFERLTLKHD
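10 uM apoferritin + 50% sat. 1-AMA, PBS; cpd 10 min RT; Ex380/Em535 endpoint; normalized to free probe vs complex; 4-param Hill fit; propofol titration as pos. ctrl.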
Giardia kill – Small Molecules that selectively kill Giardia lamblia: qHTS; Giardia lamblia trophozoite viability; activity change, % at 7.66 µM, hits read low; 340,000 tested, 0.15% active; AID 540267, 2011; in the data active means activity change below about -80%; inconclusive means between about -30% and that limit;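 further: parasites exposed to compound for two days anaerobically before the ATP read; on the % scale 0 is the no-effect control and ±100 the full control effect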
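Viability, read as ATP luminescence: trophozoites at 100 cells/well, compound added, 48 hrs anaerobic at 37 deg C, then 15-30 min room-temperature development before reading.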
Nrf2 block – Nrf2 qHTS screen for inhibitors; A549 ARE-Fluc reporter, luciferase luminescence, 18-24 h; Potency, µM (top dose mostly 46 µM), for the others: top-dose activity change, negative = inhibition, actives largely listed as inhibitors; 360,000 tested, 2.1% active; AID 504444, 2011; further: potency means the concentration at half of the fitted maximal effect; on the % scale 0 is the no-effect control and ±100 the full control effect; nearly all actives have a fitted effect of over 60% in size
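Nrf2 activity is the BugLite luminescence, read 15 min after reagent at room temperature, following CellTiter-Fluor cytotoxicity readout (30 min, 37C). Compound titrations were applied for 18-24 h to 5000 A549 ARE_Fluc cells/well in 5% FBS OPTI-MEM.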
Resorufin autofl – qHTS for Inhibitors of mutant isocitrate dehydrogenase 1 (IDH1): Cherrypicks Autofluorescence Interference. shares compounds with IDH1 R132H inh. 750 tested, under 10 active. AID 623980, 2012. Resorufin detection reagent fluorescence interference, cell-free. inhibition of signal, % at 51.2 µM;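 further: 0% = wells with normal resorufin and full inhibition = wells lacking resorufin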
IDH1 WT – qHTS for Inhibitors of mutant isocitrate dehydrogenase 1 (IDH1): Cherrypicks in WT IDH1; shares compounds with IDH1 R132H inh; WT IDH1 enzyme, NADPH diaphorase/resazurin fluorescence; Potency, µM (titrated, usually from 115 µM), for inactives: at the highest dose activity change, negative = inhibition, usual class: inhibitors; 750 tested, 9% active; AID 623995, 2012;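 further: potency means the concentration at half of the fitted maximal effect; 0% = full WT IDH1 enzyme control and full inhibition = no enzyme wells; nearly all actives have a fitted effect of over 55% in size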
Target sequence (O75874 whole entry, looked up): as the sequence (O75874 whole entry R132H, stated change not applied) above, with H132R counted along it
mIDH1 confirm – qHTS for Inhibitors of mutant isocitrate dehydrogenase 1 (IDH1): Confirmation of Cherrypicks | Potency, µM (doses to about 76.6 µM), for the others: at the highest dose activity change, negative = inhibition, hits mostly inhibitors | 750 tested, 83% active | shares compounds with IDH1 R132H inh | IDH1 R132H enzyme, NADPH diaphorase/resazurin fluorescence; further: potency means the concentration at half of the fitted maximal effect; nearly all actives have a fitted effect of over 50% in size
* marks the source's active call; other numbers are inactive results; u = inconclusive; x = no result shown; [ ] = remark or other dose. Unless noted, the call rests on the fitted dose curve; in most records, active means well fitted curve in the direction sought with a large enough effect; inconclusive means small, poorly fitted or top-dose-only effect, or another doubt; inactive means no such curve, though single readings can be large; an effect the other way counts as inactive or inconclusive.

SMILES | A549 viability | IDH1 R132H inh | Nrf2 ARE act | Anesthetic bind | Giardia kill | Nrf2 block | Resorufin autofl | IDH1 WT | mIDH1 confirm
CCCC1C2CN(C(C)=O)CC=C2C(C#N)=C(N)C1(C#N)C#N (stereo unspecified) | 1.1% | -8.2% | -0.3% | 32.2% | -14.1 | 9.5% | x | x | x
O=C1CN(c2nc(-c3cccs3)nc3sc4c(c23)CCCC4)CCN1 | -2.5% | 52.1µM* | 2.5% | -4.0% | 2.1 | u | -14.3 | u | 28.2µM*
CC(C)(C)NC(=O)C(c1ccc(-c2ccccc2)cc1)N(C[C@H]1CC[C@@H]([C@@H]2CC[C@H](CO)O2)O1)C(=O)c1ccc(-c2ccccc2)cc1 (stereo partly specified) | u | -4.6%[38.3 µM] | -0.5% | x | 17.4 | u | x | x | x
C[C@H](C(=O)O)c1ccc2cc(O)ccc2c1 | x | x | x | 2.1% | x | x | x | x | x
O=C(CCl)N1CCN(S(=O)(=O)c2ccc3c(c2)CCC3)CC1 | -6.3% | 46.5µM* | -2.4% | x | -19.5 | 18.8% | -5.6 | -24.3% | 28.2µM*
CCOC(=O)c1cc(-c2ccccc2)n(CCC(=O)Nc2nc3c(C)cccc3s2)c1C | -9.5% | -1.8% | 5.1% | -1.5% | x | x | x | x | x
Cc1cccn2c(=O)c(C(=O)NCCc3ccccc3)c(O)nc12 | 1.6% | -13.6% | -0.2% | u | x | 10.5% | x | x | x
COCc1nn2c(=O)cc(N3CCNCC3)nc2s1 | 7.1% | x | x | x | x | 5.1% | x | x | x
CCCCN1C(=O)c2[nH]nc(-c3ccccc3O)c2C1c1cc(Br)c(O)c(OC)c1 (stereo unspecified) | 0.4% | 28.2µM* | 5.1% | -4.4% | x | 11.4% | 0.5 | 39.8µM* | 8.91µM*
CCCCCOc1ccc(NC(=O)Cc2csc(C)n2)cc1 | -10.8% | 12.4% | 0.8% | u | x | u | x | x | x
CCC1C/C(=C\c2cccnc2)C(=O)/C(=C/c2cccnc2)C1 (stereo unspecified) | -15.2% | 52.1µM* | 0.0%[9.22 µM] | -5.1% | -28.7 | u | -16.4 | -8.2% | 31.6µM*
COc1cc(SC#N)ccc1N=Cc1c(C)[nH]n(-c2ccc(Cl)cc2)c1=O | 1.4% | u | 0.2% | -10.7% | 7.8 | -6.0% | -0.7 | 0.9% | 44.7µM*
O=S(=O)(c1ccc2c(c1)OCCO2)N1CCN(S(=O)(=O)c2ccc3nc(Cl)c(Cl)nc3c2)CC1 | -5.4% | x | x | x | x | -16.1% | x | x | x
CCOc1ccc(CCN2C(=O)C(=O)N([C@@H](Cc3ccc(O)cc3)CN3CCC[C@@H]3CN3C(=O)C(=O)NC[C@@H]3Cc3ccccc3)C[C@@H]2Cc2ccccc2)cc1 | 2.9% | 31.6µM* | 3.2% | x | -9.2 | -2.5% | -6.3 | 5.4% | 10µM*
CCCn1c(C)nc2c(Nc3ccccc3)nc(C)nc21 | x | x | x | -8.7% | x | x | x | x | x
COCCC(=O)N1CCOCC1c1cc(C(=O)NCc2ccccc2)no1 (stereo unspecified) | x | x | 0.0% | x | x | x | x | x | x
CC(C)=CCc1c2c(c3occ(-c4ccc(O)c(O)c4)c(=O)c3c1O)C=CC(C)(C)O2 | u | 52.1µM* | -2.8% | x | -16.1 | u | 0.4 | -12.3% | 44.7µM*
CCCc1cc(N2CCN(C(=O)c3ccco3)CC2)n2c(nc3ccccc32)c1C#N | -10.0% | u | -0.4% | 377.9% | -3.4 | u | -3.9 | u | 39.8µM*
COc1ccccc1N(CC(=O)NCCSCc1ccccc1)S(=O)(=O)c1ccccc1 | x | -1.4% | -0.6% | x | x | x | x | x | x
Cc1cc(C(C)(C)C)cc(S(=O)(=O)Nc2ccc(O)c(C(=O)O)c2)c1C | -1.3% | u | -0.1% | -3.1% | -7.4 | x | -0.5 | 0.7% | 28.2µM*
COc1ccc(NC(=O)CNC(=O)Cn2ccc3ccccc3c2=O)cc1OC | 1.5% | 9.6% | -0.2% | -1.9% | x | 4.4%[9.27 µM] | x | x | x
CCN1CCN(C(=O)c2ccc3c(c2)N(Cc2cccc(Cl)c2)C(=O)c2ccccc2S3=O)CC1 (stereo unspecified) | 6.7% | -6.6% | 0.2% | -12.1% | x | x | x | x | x
CCc1nn2c(=O)cc(COC(=O)c3ccc(NC(=O)CCc4ccccc4)cc3)nc2s1 | -6.0% | -13.8% | 0.8% | -3.6% | x | x | x | x | x
COc1ccc(-c2cc(C(=O)Nc3c(C)n(C)n(-c4ccccc4)c3=O)c3ccccc3n2)cc1 | 2.6% | 4.8% | -0.3% | 4.3% | 3.1 | 14.9% | x | x | x
Cc1[nH]n(C(N)=S)c(=O)c1N=Nc1cccc([N+](=O)[O-])c1C | -7.6% | -10.1% | 9.3% | -6.7% | -18.1 | u | x | x | x
O=C(C=P(c1ccccc1)(c1ccccc1)c1ccccc1)c1ccccc1-c1ccccc1C(=O)C=P(c1ccccc1)(c1ccccc1)c1ccccc1 | 4.61µM* | 23.3µM* | 0.2% | x | -11.2 | 2.06µM* | 2.3 | u | 3.16µM*
COc1ccc(C)cc1N(C(=O)c1snc(C(N)=O)c1N)C(C(=O)NC1CCCC1)c1ccc(F)cc1 (stereo unspecified) | u | u | -0.4% | -16.1% | 4.4 | u | 4.5 | 1.1% | 15.8µM*
O=Cc1c[nH]c2ccccc12 | 2.9% | x | x | x | 18.8 | 6.5% | x | x | x
CC(=O)N1CCN(c2ccnc3cc(Cl)ccc23)CC1 | 2.4% | -4.2% | 0.3% | -2.7% | -21.0 | u | x | x | x
